For eight compounds, growth results are on record in PubChem BioAssay (NCI).

What all share (assay): NCI-60 one-dose screen, 48 h (100 = growth as untreated, 0 = no growth, -100 = all killed)
The subject of one assay is HCT-15 colon. The note with it: 10 µM unless noted.
In a further assay the test system is HT29 colon. The note with it: 10 µM unless noted.
The test system of another assay is SNB-75 CNS. The note with it: 10 µM unless noted.
For the next assay, the system named is SNB-19 CNS. The note with it: 10 µM unless noted.
The subject of a further assay is U251 CNS. The note with it: 10 µM unless noted.
A further assay has as its system PC-3 prostate. The note with it: 10 µM unless noted.
The next assay deals with SK-MEL-5 melanoma. The note with it: 10 µM unless noted.
Another assay has as its system UACC-62 melanoma. The note with it: 10 µM unless noted.
Another assay has as its system LOX IMVI melanoma. The note with it: 10 µM unless noted.
The test system of another assay is SK-MEL-28 melanoma. The note with it: 10 µM unless noted.
For the next assay, the system named is SK-MEL-2 melanoma. The note with it: 10 µM unless noted.
For another assay, the system named is EKVX NSCLC. The note with it: 10 µM.
In another assay the test system is SN12C renal. The note with it: 10 µM unless noted.
The next assay concerns UO-31 renal. The note with it: 10 µM unless noted.
The subject of another assay is TK-10 renal. The note with it: 10 µM unless noted.
The subject of another assay is ACHN renal. The note with it: 10 µM unless noted.
The test system of the next assay is CAKI-1 renal. The note with it: 10 µM unless noted.
A further assay concerns A498 renal. The note with it: 10 µM unless noted.
The subject of another assay is CCRF-CEM leukemia. The note with it: 10 µM.
The subject of another assay is MOLT-4 leukemia. The note with it: 10 µM unless noted.

This is part of a sample that, as a whole, favours compounds with a hit. Of some 83,000 tested, about 20% had one in any assay.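 Interpretation: 100, growth as untreated; towards 0, rising growth inhibition; 0, no net growth; 0 to -100, cell death. Compounds scoring below 10 were considered active.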 A number with no mark means an inactive call. The source made the active and inactive calls.

On to `c1ccc(C(=NNc2nc3ccccc3o2)c2ccccn2)nc1`, for which the growth was 16.8% with HCT-15 colon; 23% in the assay with HT29 colon; 31.7% with SNB-75 CNS; 24.5% in the assay on SNB-19 CNS; 10.6% in the assay on U251 CNS; 29.2% in the assay on PC-3 prostate. Moreover, the growth in the assay with SK-MEL-5 melanoma was -58% (active); in the assay with UACC-62 melanoma, -8.29% (active); with LOX IMVI melanoma, 0.582% (active); in the assay on SK-MEL-28 melanoma it was 25.2%; in the assay with SK-MEL-2 melanoma it was 37.7%; in the assay on EKVX NSCLC it was 8% (active). Also, the growth is 16.1% with SN12C renal; 2.19% (active) in the assay with UO-31 renal; 41.8% in the assay on TK-10 renal; 8.01% (active) in the assay on ACHN renal; 5.09% (active) in the assay on CAKI-1 renal; -27% (active) with A498 renal. Besides, the growth with CCRF-CEM leukemia is 3.17% (active); in the assay with MOLT-4 leukemia it was 12.3%.
Turning to `Nc1ccc(S(=O)(=O)c2ccc(NO)cc2)cc1`, the growth in the assay on HCT-15 colon is 116%; with HT29 colon, 101%; in the assay on SNB-75 CNS, 87.8%; in the assay with SNB-19 CNS it was 97.1%; in the assay with U251 CNS, 101%; with PC-3 prostate, 96.8%. Besides, the growth with SK-MEL-5 melanoma was 102%; in the assay on UACC-62 melanoma it was 115%; in the assay on LOX IMVI melanoma, 99.5%; in the assay with SK-MEL-28 melanoma it was 105%; in the assay on SK-MEL-2 melanoma, 93.2%; with EKVX NSCLC it was 90.5%. In addition, the growth in the assay on SN12C renal is 121%; in the assay on UO-31 renal, 84.2%; in the assay with TK-10 renal, 131%; with ACHN renal, 114%; with CAKI-1 renal, 102%; in the assay with A498 renal, 114%. The values for the growth in the assay with CCRF-CEM leukemia and in the assay on MOLT-4 leukemia were 91.8% and 95.9%, respectively.
For `CC(O)C(N)=O` (stereo not given), the growth with HCT-15 colon was 97.1%; in the assay on HT29 colon it was 111%; with SNB-75 CNS it was 84.3%; in the assay with SNB-19 CNS it was 106%; with U251 CNS, 103%; with PC-3 prostate, 92.6%. In addition, the growth in the assay on SK-MEL-5 melanoma is 101%; in the assay on UACC-62 melanoma it was 107%; in the assay on LOX IMVI melanoma, 109%; in the assay on SK-MEL-28 melanoma, 100%; in the assay on SK-MEL-2 melanoma, 111%; in the assay on EKVX NSCLC, 99.6%. In addition, the growth in the assay on SN12C renal was 106%; in the assay with UO-31 renal it was 97%; in the assay with TK-10 renal, 108%; with ACHN renal, 104%; in the assay with CAKI-1 renal, 95.6%; in the assay on A498 renal, 103%. The growth in the assay with CCRF-CEM leukemia is 102%; in the assay with MOLT-4 leukemia it was 110%.
`CC(=O)/C(=C/c1ccc(-c2ccccc2)cc1)C(=O)c1ccccc1`: the growth in the assay on HCT-15 colon is 66.9%; with HT29 colon it was 70.2%; in the assay on SNB-75 CNS, 79.7%; in the assay on SNB-19 CNS, 82.3%; in the assay on U251 CNS it was 61%; with PC-3 prostate, 63.1%. In addition, the growth with SK-MEL-5 melanoma was 87.3%; in the assay on UACC-62 melanoma, 80.5%; in the assay on LOX IMVI melanoma, 19.5%; in the assay with SK-MEL-28 melanoma, 96.2%; with SK-MEL-2 melanoma, 99.1%; in the assay on EKVX NSCLC it was 100%. The growth in the assay on SN12C renal was 92.7%; in the assay with UO-31 renal, 76.3%; in the assay on TK-10 renal, 103%; with ACHN renal, 88.3%; in the assay with CAKI-1 renal, 91.3%; in the assay with A498 renal, 96.5%. The values for the growth with CCRF-CEM leukemia and with MOLT-4 leukemia were 38.6% and 5.31% (active), respectively.
As for `CCCCCCCCCCCCCCCC[n+]1cccc(C#N)c1`, the growth was 13.1% with HCT-15 colon; 27.1% in the assay on HT29 colon; 74.8% with SNB-75 CNS; 26.4% with SNB-19 CNS; 29.7% in the assay with U251 CNS; 25.1% in the assay with PC-3 prostate. Further, the growth in the assay with SK-MEL-5 melanoma is 58.3%; with UACC-62 melanoma it was 83.9%; with LOX IMVI melanoma it was 12.4%; in the assay with SK-MEL-28 melanoma, 83%; in the assay on SK-MEL-2 melanoma, 97.7%; in the assay on EKVX NSCLC, 98%. Further, the growth with SN12C renal was 96.9%; in the assay on UO-31 renal, 67.6%; in the assay on TK-10 renal, 69.3%; in the assay on ACHN renal, 39.2%; with CAKI-1 renal, 73%; with A498 renal it was 86.6%. Also, the growth is -26% (active) with CCRF-CEM leukemia and -13.3% (active) in the assay on MOLT-4 leukemia.
With `COc1cc(N)c2nccc(C)c2c1OC`, the growth with HCT-15 colon was 115%; in the assay with HT29 colon it was 111%; in the assay on SNB-75 CNS, 103%; with SNB-19 CNS, 109%; in the assay with U251 CNS, 99.4%; with PC-3 prostate it was 108%. Besides, the growth with SK-MEL-5 melanoma is 101%; with UACC-62 melanoma, 93.7%; in the assay with LOX IMVI melanoma, 96.2%; with SK-MEL-28 melanoma, 115%; in the assay on SK-MEL-2 melanoma, 103%; with EKVX NSCLC, 92.7%. Also, the growth in the assay on SN12C renal is 98.8%; in the assay on UO-31 renal it was 164%; in the assay with TK-10 renal it was 116%; with ACHN renal, 110%; in the assay on CAKI-1 renal, 98.4%; in the assay with A498 renal, 93.5%. The growth with CCRF-CEM leukemia was 101%; in the assay with MOLT-4 leukemia, 80.6%.
Consider `CCc1ccc(C(=Nc2ccc(N(C)C(=O)CN3CCN(C)CC3)cc2)c2c(O)[nH]c3ccc(C(=O)OC)cc23)cc1`, for which the growth with HCT-15 colon is -73.2% (active); in the assay on HT29 colon, -66.3% (active); with SNB-75 CNS it was -97.3% (active); in the assay with SNB-19 CNS, -84.9% (active); in the assay on U251 CNS, -75.1% (active); with PC-3 prostate, -60.9% (active). The growth is -98.1% (active) in the assay on SK-MEL-5 melanoma; -57.5% (active) in the assay on UACC-62 melanoma; -93.9% (active) with LOX IMVI melanoma; -87.3% (active) with SK-MEL-28 melanoma; -55.4% (active) in the assay with SK-MEL-2 melanoma; -17.4% (active) in the assay on EKVX NSCLC. For the same compound, the growth in the assay with SN12C renal is -57.4% (active); in the assay on UO-31 renal it was -94.9% (active); in the assay with TK-10 renal it was -64.7% (active); with ACHN renal, -69.1% (active); in the assay with CAKI-1 renal, -82.9% (active); in the assay on A498 renal it was -82.2% (active). Moreover, the growth is -15.5% (active) with CCRF-CEM leukemia and -37.6% (active) in the assay with MOLT-4 leukemia.
As to `O=C(Cc1ccccc1[N+](=O)[O-])c1ccc2c(c1)OCO2`, the growth was 104% with HCT-15 colon; 102% with HT29 colon; 91.3% with SNB-75 CNS; 97.7% in the assay with SNB-19 CNS; 98.8% in the assay with U251 CNS; 96.8% in the assay on PC-3 prostate. The growth in the assay on SK-MEL-5 melanoma is 103%; in the assay with UACC-62 melanoma it was 88.8%; in the assay on LOX IMVI melanoma, 96.9%; in the assay on SK-MEL-28 melanoma it was 105%; with SK-MEL-2 melanoma, 99.4%; in the assay with EKVX NSCLC, 97.5%. The growth was 96% in the assay with SN12C renal; 80.1% with UO-31 renal; 91.6% with TK-10 renal; 103% in the assay on ACHN renal; 97.8% in the assay on CAKI-1 renal; 77.9% in the assay on A498 renal. The growth in the assay on CCRF-CEM leukemia was 76.3%; with MOLT-4 leukemia, 86.6%.
